# ChEMBL document CHEMBL3988442, “University of Dundee, Small-Polar-MMV Screening Library” (2021)
# The campaign covered roughly 38,000 compounds. About 1,200 (3.2%) showed an effect of 50% or more. The median lay at about -58%. Shown is part of a subset that was picked to be rich in strong results.
# Tested on: Plasmodium falciparum
# Test: Calibr Malaria Delayed Death Assay SOP
# Type: functional, organism-based
# Design: scale not given: in the data most compounds retested in dose-response had high values
# Conditions: concentration 4.99e-06 (unit not given; other assays of the set use mol/L)
row,SMILES,Percent Effect
1,COc1nccc(N2CC[C@@H](N3CCCCCC3)[C@H](O)C2)c1C#N,51.1%
2,O=C(O)C(F)(F)F.O=C(O)C(F)(F)F.c1cnc(N2CCO[C@H]3CN(Cc4ccsc4)C[C@H]32)nc1,32.67%
3,Cn1cc(CN2CCC(CCC(=O)NCc3ccc(F)cc3)CC2)cn1,-110.1%
4,O=C(O)C(F)(F)F.O=C(O)C(F)(F)F.c1cc(CN2CCCC3(COCCN(Cc4c[nH]nn4)C3)C2)cs1 (configuration not stated),27.82%
5,Cc1ccc(CNc2cc3c(cc2Cl)NC(=O)CO3)cc1C,-53.48%
6,COCCn1cnc2ccc(NC(=O)CCCn3cccn3)cc2c1=O,-21.82%
7,Cc1cnn(C2CN(CCOc3ccccc3C#N)C2)c1,-94.34%
8,CCc1cc(CN(C)C(=O)c2cnc3c(c2)nc(N)n3CC)on1,-104.3%
9,CCC1CCCCN1Cc1ncc(C(C)(C)C)o1 (configuration not stated),70.27%
10,COc1ccc(CNc2c(N3CCN(C)CC3)c(=O)c2=O)cc1,-162.8%
11,CC(C)OCCC(=O)NCC(c1c(F)cccc1F)N(C)C (configuration not stated),-18.53%
12,O=C(NCc1ccccc1)NCC1CCN(Cc2ccsc2)CC1,-54.93%
13,CCOCC1CN(C(=O)c2cccn2C)Cc2cnn(CC3CC3)c21.O=C(O)C(F)(F)F (configuration not stated),56.84%
14,O=C(NCc1ccccc1CN1CCOCC1)c1ccc(Br)cc1F,-44.16%
15,CN1C(Cn2cccn2)C[C@@H]2CN(Cc3nccs3)CC[C@@H]21 (some centres not stated),-108.4%
16,O=S(=O)(c1ccccc1Cl)N1CCC2(CC1)OCCS2,-115.5%

row,SMILES,Percent Effect
1,COc1ccccc1CN1CCCC(n2cccn2)C1 (configuration not stated),31.44%
2,CN(C)CCN1CCN(Cc2cccc(C#N)c2)Cc2cccnc21.O=C(O)C(F)(F)F.O=C(O)C(F)(F)F.O=C(O)C(F)(F)F,65.04%
3,OC1(CN2CCc3nnc(Cc4cccnc4)n3CC2)CCCNC1 (configuration not stated),-87.58%
4,CC(C1CCN(Cc2ccc(N(C)C)nc2)CC1)N1CCOCC1 (configuration not stated),-9.646%
5,O=C(NC[C@@H]1CCCO1)c1cccnc1N1CCCC1c1ccccn1 (some centres not stated),-159.2%
6,CC1CCN(C(=O)CN(Cc2ccco2)C2CC2)CC1,-121%
7,O=C(CC1CCc2ccccc21)N1CCC(O)(Cn2ccnc2)CC1 (configuration not stated),-24.52%
8,Cc1cnn(CCNCC(O)c2ccc3c(c2)OCCO3)c1 (configuration not stated),-44.13%
9,Cc1n[nH]c(C)c1NC(=O)Nc1cccnc1N1CCCC1,-5.845%
10,O=C(N1CCCC(n2cncn2)C1)C1(c2cccc(F)c2)CCC1 (configuration not stated),-129.3%
11,Cc1ccc(Cl)cc1NC(=O)Nc1c[nH]c(=O)[nH]c1=O,-189.6%
12,COCC[C@]1(O)CCN(Cc2nc(C(C)C)cs2)C[C@H]1C,-100.7%
13,NCC1CCN(c2nc(C3CCCC3)nc3c2CCNCC3)C1 (configuration not stated),93.21%
14,CS(=O)(=O)NC1CCN(C(=O)NCc2cccnc2)CC1,-62.74%
15,CCC(O)Cn1cc(C2=CCN(Cc3cc(O)nc(C)n3)CC2)cn1 (configuration not stated),-28.24%
16,Cc1cccc2c(CCNC(=O)NCCC[S+](C)[O-])c[nH]c12 (configuration not stated),-83.64%
